Calls of active or inactive are those of the source. No stated cut-off is given here; in the data, active means nuclear beta-catenin stimulation mostly above about 4.2% (no sharp cut-off); inactive means mostly below about 10%.

The nature of the first assay: Wnt pathway potentiators raising nuclear beta-catenin – imaging, WNT3A-conditioned medium, mouse C2C12, NPC library, primary screen (AID 1117326). Further: reference of the scale not given here. The note with it: at 10 µM, stronger effect = higher value.
For `CCC(=O)Nc1ccc(O)cc1`, the nuclear beta-catenin stimulation is 9.3% (inactive).
In the case of `COC(=O)c1cc(S(C)(=O)=O)ccc1OC`, the nuclear beta-catenin stimulation is 1% (inactive).
For `Cc1cccc(N(C)C(=S)Oc2ccc3c(c2)CCC3)c1`, the nuclear beta-catenin stimulation is 0% (inactive).
Consider `Nc1c(N=Nc2ccc(-c3ccc(N=Nc4cc(S(=O)(=O)O)c5ccccc5c4N)cc3)cc2)cc(S(=O)(=O)O)c2ccccc12`, for which the nuclear beta-catenin stimulation is -3.3% (inactive).
Still for that read-out and setting: the figure for `CCOC(=O)CN1CCCC1=O` is 1.9% (inactive); for `COC(=O)[C@H]1[C@H]2C[C@@H]3c4[nH]c5cc(OC)ccc5c4CCN3C[C@H]2C[C@@H](OC(=O)COc2ccc(OC)cc2)[C@@H]1OC` it is 3.2% (inactive); for `CCCCN(CCCC)C(C(N)=O)c1ccc(OC)cc1` (stereo not drawn) it is 0% (inactive).
With `CN[C@@H]1[C@@H](O)[C@@H](O[C@@H]2[C@H](O)[C@H](O[C@H]3OC(CN)=CC[C@H]3N)[C@@H](N)C[C@H]2N)OCC1(C)O` (stereo partly drawn), the nuclear beta-catenin stimulation was 3.9% (inactive).
Take `COc1ccc2c(c1)c(CC(=O)OC/C=C(\C)CC/C=C(\C)CCC=C(C)C)c(C)n2C(=O)c1ccc(Cl)cc1`: the nuclear beta-catenin stimulation was 2.2% (inactive).
As to `CCc1ccc(C(=O)C(C)CN2CCCCC2)cc1` (stereo not drawn), the nuclear beta-catenin stimulation is -0.3% (inactive).
With `O=C(O)c1cc(O)c2c(c1)[O][Bi][O]2`, the nuclear beta-catenin stimulation is -2.2% (inactive).
With `CCN(CC)CC(=O)Oc1ccc(NC(C)=O)cc1`, the nuclear beta-catenin stimulation was -0.5% (inactive).
The same measure, in the same setting: the figure for `C/C=C/c1ccc(O)c(OC)c1` is 9.7% (inactive).
As for `O=C(/C=C/c1ccc(O)c(O)c1)O[C@@H]1C[C@@](OC(=O)/C=C/c2ccc(O)c(O)c2)(C(=O)O)C[C@@H](O)[C@@H]1O`, the nuclear beta-catenin stimulation was 0.7% (inactive).
`CCCc1c2oc(C(=O)O)cc(=O)c2cc2c(=O)cc(C(=O)O)n(CC)c12`: the nuclear beta-catenin stimulation is -1.6% (inactive).
In the case of `Nc1ccc(C(=O)N2CC3CC(CN(Cc4ccccc4)C3)C2)cc1`, the nuclear beta-catenin stimulation is 3.2% (inactive).
The same measure, in the same setting: the figure for `Nc1ccc(S(=O)(=O)NCc2ccccc2)cc1` is 0.8% (inactive); for `Cc1ccccc1C(=O)Nc1ccc(C(=O)N2CCCC(N(C)C)c3ccccc32)cc1` (stereo not drawn) it is 58.3% (active).
For `CCCCCCCCCCCCCCCC[N+](C)(C)Cc1ccccc1`, the nuclear beta-catenin stimulation is 38.6% (inactive).
Still for that read-out and setting: the figure for `O=C(CCCCCCCCC#CI)Oc1ccccc1` is 3% (inactive).
In the case of `CCCCOC(=O)CCCCCCCCC(=O)OCCCC`, the nuclear beta-catenin stimulation is 1.4% (inactive).
Regarding `CCN1/C(=C/C=C/c2sc3ccccc3[n+]2CC)Sc2ccccc21`, the nuclear beta-catenin stimulation was 1.2% (inactive).
Take `CCN1CCCC1=O`: the nuclear beta-catenin stimulation is -0.1% (inactive).
Consider `CO[C@@H]1[C@@H](O[C@@H]2O[C@H](C)[C@@H](O[C@H]3C[C@@](C)(O)[C@@H](O)[C@H](C)O3)[C@H](N(C)C)[C@H]2O)[C@@H](CC=O)C[C@@H](C)[C@@H](O[C@@H]2CC[C@H](N(C)C)[C@@H](C)O2)/C=C/C=C/C[C@@H](C)OC(=O)C[C@H]1OC(C)=O`, for which the nuclear beta-catenin stimulation is -0.1% (inactive).
On to `O=C1OC2(c3ccccc31)c1cc(Br)c(O)c(Br)c1Oc1c2cc(Br)c(O)c1Br`, for which the nuclear beta-catenin stimulation was -0.8% (inactive).
`CC(C)[C@H](N)C(=O)O`: the nuclear beta-catenin stimulation was -0.1% (inactive).
For `CCCCCC[C@@H](CCC)C(=O)O`, the nuclear beta-catenin stimulation was -0.3% (inactive).
Consider `CC(=O)SCC(CC(=O)c1ccc(C)cc1)C(=O)O` (stereo not drawn), for which the nuclear beta-catenin stimulation was 0.5% (inactive).
With `OC1(c2ccc(Cl)cc2)CCNCC1`, the nuclear beta-catenin stimulation is -0.1% (inactive).
The same measure, in the same setting: the figure for `Oc1cc(O)cc(O)c1` is -0.5% (inactive); for `CN(C)[C@@H]1C(=O)C(C(N)=O)=C(O)[C@@]2(O)C(=O)C3=C(O)c4c(O)cccc4C[C@H]3C[C@@H]12` it is 11% (inactive).
Same read-out and setting: the figure for `C#C[C@]1(O)CC[C@@H]2[C@@H]3CCC4=CCCC[C@@H]4[C@H]3C(=C)C[C@@]21CC` is 1% (inactive); for `CCc1cc2cc(OC)c(OC)cc2c(Cc2ccccc2)n1` it is 7.1% (inactive); for `O=C1Nc2ccccc2C1(c1ccc(O)cc1)c1ccc(O)cc1` it is -0.4% (inactive).
Same read-out and setting: the figure for `NC(=O)NS(=O)(=O)c1ccc(Cl)cc1` is 1.1% (inactive); for `O=Cc1ccc(O)c(O)c1O` it is 1.4% (inactive); for `O=C(Nc1ccc(Cl)cc1)Nc1ccc(Cl)c(C(F)(F)F)c1` it is 25.5% (inactive).
In the case of `CCOC(=O)C(C#N)=C(c1ccccc1)c1ccccc1`, the nuclear beta-catenin stimulation is 0.9% (inactive).
For `CCCCCOc1ccccc1/C(=C\SC)n1ccnc1`, the nuclear beta-catenin stimulation was 0.8% (inactive).

Still in this assay, the particulars now being: stimulation, at 2 µM, stronger effect = higher value.
Consider `CCC(=O)Nc1ccc(O)cc1`, for which the nuclear beta-catenin stimulation was determined as 1.9%.
Consider `COC(=O)c1cc(S(C)(=O)=O)ccc1OC`, for which the nuclear beta-catenin stimulation amounted to 3.6%.
On to `Cc1cccc(N(C)C(=S)Oc2ccc3c(c2)CCC3)c1`, for which the nuclear beta-catenin stimulation was -1.8%.
As for `Nc1c(N=Nc2ccc(-c3ccc(N=Nc4cc(S(=O)(=O)O)c5ccccc5c4N)cc3)cc2)cc(S(=O)(=O)O)c2ccccc12`, the nuclear beta-catenin stimulation turned out to be 0.3%.
With `CCOC(=O)CN1CCCC1=O`, the nuclear beta-catenin stimulation was 21%.
`COC(=O)[C@H]1[C@H]2C[C@@H]3c4[nH]c5cc(OC)ccc5c4CCN3C[C@H]2C[C@@H](OC(=O)COc2ccc(OC)cc2)[C@@H]1OC`: the nuclear beta-catenin stimulation was -0.2%.
On the same count and under the same terms, the figure for `CCCCN(CCCC)C(C(N)=O)c1ccc(OC)cc1` (stereo not drawn) is -1.4%.
Regarding `CN[C@@H]1[C@@H](O)[C@@H](O[C@@H]2[C@H](O)[C@H](O[C@H]3OC(CN)=CC[C@H]3N)[C@@H](N)C[C@H]2N)OCC1(C)O` (stereo partly drawn), the nuclear beta-catenin stimulation stood at 5.2%.
`COc1ccc2c(c1)c(CC(=O)OC/C=C(\C)CC/C=C(\C)CCC=C(C)C)c(C)n2C(=O)c1ccc(Cl)cc1`: the nuclear beta-catenin stimulation is 3%.
In the case of `CCc1ccc(C(=O)C(C)CN2CCCCC2)cc1` (stereo not drawn), the nuclear beta-catenin stimulation was -0.1%.
Still for that read-out and setting: in the case of `O=C(O)c1cc(O)c2c(c1)[O][Bi][O]2` it was 1%.
For `CCN(CC)CC(=O)Oc1ccc(NC(C)=O)cc1`, the nuclear beta-catenin stimulation came to 6.1%.
The same measure, in the same setting: in the case of `C/C=C/c1ccc(O)c(OC)c1` it was 0.5%; in that of `O=C(/C=C/c1ccc(O)c(O)c1)O[C@@H]1C[C@@](OC(=O)/C=C/c2ccc(O)c(O)c2)(C(=O)O)C[C@@H](O)[C@@H]1O`, 0.9%.
For `CCCc1c2oc(C(=O)O)cc(=O)c2cc2c(=O)cc(C(=O)O)n(CC)c12`, the nuclear beta-catenin stimulation is -1%.
On to `Nc1ccc(C(=O)N2CC3CC(CN(Cc4ccccc4)C3)C2)cc1`, for which the nuclear beta-catenin stimulation is 0.5%.
The same measure, in the same setting: in the case of `Nc1ccc(S(=O)(=O)NCc2ccccc2)cc1` it was 1.8%; in that of `Cc1ccccc1C(=O)Nc1ccc(C(=O)N2CCCC(N(C)C)c3ccccc32)cc1` (stereo not drawn), 30%; in that of `CCCCCCCCCCCCCCCC[N+](C)(C)Cc1ccccc1`, 0.7%.
The same measure, in the same setting: in the case of `O=C(CCCCCCCCC#CI)Oc1ccccc1` it was 0.2%; in that of `CCCCOC(=O)CCCCCCCCC(=O)OCCCC`, 1%; in that of `CCN1/C(=C/C=C/c2sc3ccccc3[n+]2CC)Sc2ccccc21`, 7.5%.
Same read-out and setting: in the case of `CCN1CCCC1=O` it was 2.9%; in that of `CO[C@@H]1[C@@H](O[C@@H]2O[C@H](C)[C@@H](O[C@H]3C[C@@](C)(O)[C@@H](O)[C@H](C)O3)[C@H](N(C)C)[C@H]2O)[C@@H](CC=O)C[C@@H](C)[C@@H](O[C@@H]2CC[C@H](N(C)C)[C@@H](C)O2)/C=C/C=C/C[C@@H](C)OC(=O)C[C@H]1OC(C)=O`, -1.2%; in that of `O=C1OC2(c3ccccc31)c1cc(Br)c(O)c(Br)c1Oc1c2cc(Br)c(O)c1Br`, -2.9%.
Regarding `CC(C)[C@H](N)C(=O)O`, the nuclear beta-catenin stimulation was 1.3%.
For `CCCCCC[C@@H](CCC)C(=O)O`, the nuclear beta-catenin stimulation is -0.9%.
As to `CC(=O)SCC(CC(=O)c1ccc(C)cc1)C(=O)O` (stereo not drawn), the nuclear beta-catenin stimulation was -0.4%.
For `OC1(c2ccc(Cl)cc2)CCNCC1`, the nuclear beta-catenin stimulation was -1.2%.
On to `Oc1cc(O)cc(O)c1`, for which the nuclear beta-catenin stimulation stood at 2.8%.
Same read-out and setting: in the case of `CN(C)[C@@H]1C(=O)C(C(N)=O)=C(O)[C@@]2(O)C(=O)C3=C(O)c4c(O)cccc4C[C@H]3C[C@@H]12` it was -0.5%; in that of `C#C[C@]1(O)CC[C@@H]2[C@@H]3CCC4=CCCC[C@@H]4[C@H]3C(=C)C[C@@]21CC`, -0.9%; in that of `CCc1cc2cc(OC)c(OC)cc2c(Cc2ccccc2)n1`, 3.1%.
For the compound `O=C1Nc2ccccc2C1(c1ccc(O)cc1)c1ccc(O)cc1`, the nuclear beta-catenin stimulation is -1.6%.
On to `NC(=O)NS(=O)(=O)c1ccc(Cl)cc1`, for which the nuclear beta-catenin stimulation is 16.9%.
Same read-out and setting: the figure for `O=Cc1ccc(O)c(O)c1O` is 1.9%; for `O=C(Nc1ccc(Cl)cc1)Nc1ccc(Cl)c(C(F)(F)F)c1` it is -0.2%.
Still for that read-out and setting: in the case of `CCOC(=O)C(C#N)=C(c1ccccc1)c1ccccc1` it was 1.8%; in that of `CCCCCOc1ccccc1/C(=C\SC)n1ccnc1`, -0.3%.

Values taken from PubChem BioAssay.
